In ChEMBL document CHEMBL3988442, “University of Dundee, Small-Polar-MMV Screening Library” (2021):
The whole screen tested about 48,000 compounds, of which about 13,000 (27%) showed an effect of 50% or more. The list shows a part of the results.

Tested on: Wolbachia pipientis
Assay: Anti-Wolbachia Cell-Based Screen
Type: functional
Parameters: scale not given: in the data most compounds retested in dose-response had high values
Details: 5 µM

Point of comparison: `CC(=O)N(C)c1nc(CN2CCCC2Cn2nc(C)cc2C)cs1` (configuration not stated), “Percent Effect” value 89.05%. Against it:
- CN1CCC2(CCCN(C(=O)c3cncn3C)C2)CC1.O=C(O)C(F)(F)F — lower, -6.177%
- CCc1c(O)nc(SCC(=O)N(CC)CC)n(C(C)CC)c1=O (configuration not stated) — lower, -0.2531%
- CCc1c(O)nc(SCC(=O)Nc2ccccc2)n(C(C)CC)c1=O (configuration not stated) — lower, -0.04082%
- CCc1c(O)n(C(C)CC)c(SCC(=O)c2ccccc2)nc1=O (configuration not stated) — higher, 125.3%
- Cc1noc(C)c1CN1C[C@@H](C(=O)O)[C@H](C(C)C)C1 — lower, -19.42%
- COCCN1CCN(C(C)C(=O)Nc2ccnn2C(C)C)CC1 (configuration not stated) — lower, -8.101%
- CC(C)NC(=O)c1ccc2c(c1)nc1n2CCN(Cc2ccccc2)C1 — higher, 112.9%
- COCCN1CCn2c(nc3cc(C(=O)NC(C)C)ccc32)C1 — higher, 122.8%
- CCNC(=O)c1ccc2c(c1)nc1n2CCN(C(C)C)C1 — higher, 109.5%
- CC(C)CN1CCn2c(COCc3cccnc3)nnc2C1.O=C(O)C(F)(F)F.O=C(O)C(F)(F)F — lower, -7.115%
- CCc1nnc2n1CCN(Cc1ccc(C(=O)N3CCCC3)cc1)C2 — lower, 0.2623%
- CC(C)N1CCn2c(nc3cc(C(N)=O)ccc32)C1 — lower, 42.97%
- CC(C)CN1CCn2c(nc3cc(C(=O)NC(C)C)ccc32)C1 — higher, 121.2%
- Cc1nnc2n1CCN(CC(=O)NC(C)c1ccc3ccccc3c1)C2 (configuration not stated) — lower, -2.487%
- CC(C)NC(=O)c1ccc2c(c1)nc1n2CCN(C(C)C)C1 — lower, -1.576%
- CC(C)NC(=O)c1ccc2c(c1)nc1n2CCN(c2ccccc2)C1 — lower, 20.1%
- CCN1CCN(c2ccc(C(=O)NC(C)CCOC)cc2)CC1 (configuration not stated) — lower, -9.084%
- O=C(Nc1ccccc1CCc1ccccn1)NC1CCOCC1 — lower, -7.389%
- O=C1NCCN(C(=O)c2cn3ccsc3n2)C1Cc1ccccc1 (configuration not stated) — lower, -8.073%
- Cc1cnn(CC2CCCN2Cc2cc(=O)n3ccccc3n2)c1 (configuration not stated) — lower, 2.976%
- COc1ccccc1C1(CNc2ccc(C(=O)N(C)C)cn2)CC1 — lower, 4.76%
- COc1ccccc1C1(CNc2ccnc(C(=O)N(C)C)c2)CC1 — lower, 15.85%
- COc1ccccc1-c1nc(C(=O)N2CCOCC2)n2ccncc12 — higher, 98.47%
- COc1ccccc1-c1nc(C(=O)N(C)C)n2ccncc12 — higher, 107.3%
- Cc1c(C(=O)N2CCCOCC2)nnn1-c1cccc2cnccc12 — lower, 5.187%
- COc1ccccc1C(=O)N1CCN(C(=O)CCn2ccnc2)CC1 — lower, 1.871%
- CCN(CC)CCn1cc(NC(=O)CNc2ccccc2OC)cn1 — lower, 1.772%
- COC(=O)CNC(=O)c1nc(-c2ccccc2OC)c2cnccn12 — higher, 100.8%
- COC(=O)CCNC(=O)c1c[nH]cc1-c1ccccc1OC — lower, 1.896%
- COc1cccc(CNC(C)c2ccc(-n3ccnc3)cc2)c1OC.Cl (configuration not stated) — lower, 1.707%
- Cc1nnc(C(C)Nc2ccc(OCCc3ccccc3)nc2)o1 (configuration not stated) — lower, -0.9062%
- COc1cc(CNc2nc(C(F)(F)F)no2)cc(OC)c1OC — lower, 5.574%
- Fc1cccc(CN2CCC(c3n[nH]c4ncccc34)CC2)c1F — lower, -6.364%
- Cl.Fc1ccc(CN2CCC(c3n[nH]c4ncccc34)CC2)cc1F — lower, 3.09%
- CC(C1CCN(Cc2ccc(OC(F)F)cc2)CC1)N1CCOCC1 (configuration not stated) — lower, 6.94%
- CC(C)Oc1cccc(CN2CCC(C(C)N3CCOCC3)CC2)c1 (configuration not stated) — lower, 8.799%
- CC(C)Oc1ccc(CN2CCC(Cc3nnc(CO)n3C)CC2)cc1 — lower, -3.16%
- Fc1cccc(Cl)c1CN1CCC(c2n[nH]c3ncccc23)CC1 — higher, 100.4%
- CC(C)Oc1cccc(CN2CCC(c3n[nH]c4ncccc34)CC2)c1 — higher, 89.98%
- CC(C)Oc1ccc(CN2CCC(c3n[nH]c4ncccc34)CC2)cc1 — higher, 97.82%
- Cc1cc(NC(=O)c2nc(N3CCCC3)ncc2Cl)ccc1Br — lower, 7.259%
- Cc1ncoc1C(=O)N1C[C@@H]2COC[C@]2(c2nnc(C3CC3)o2)C1 — lower, 19.81%
- O=C(c1cc(C2CC2)nc2onc(-c3ccccc3)c12)N1CC(O)C1 — lower, 1.744%
- O=C(c1cc(C2CCCCC2)no1)N1C[C@H]2C[C@H](O)C[C@H]2C1 — higher, 95.88%
- NC1CCCCN(Cc2cc(C3CCCCC3)no2)C1 (configuration not stated) — lower, 4.436%
- O=C(C1CCOCC1)N1C[C@H]2CC[C@@H]1CN(C1Cc3ccccc3C1)C2 — lower, 13.64%
- C[C@@H]1CN(C2CCN(c3ccccc3F)CC2)CC[C@]1(C)O — lower, -26.42%
- C[C@@H]1CN(CC(C)(C)N2CCOCC2)CC[C@@]1(O)C1CCOCC1 — lower, 4.466%
- C[C@@H]1CN(C2CCCCC2)CC[C@@]1(O)C1CCOCC1 — higher, 98.71%
- C[C@@H]1CN(C2Cc3ccccc3C2)CC[C@@]1(O)C1CCOCC1 — lower, 82.39%
- C[C@@H]1CN(S(=O)(=O)N2CCCC2)CC[C@@]1(O)C1CCOCC1 — lower, -9.489%
- C[C@@H]1CN(C2CCN(c3ccccc3)CC2)CC[C@@]1(O)C1CCOCC1 — higher, 103.2%
- C[C@@H]1CN(C(=O)c2ccc(=O)[nH]c2)CC[C@@]1(O)C1CCOCC1 — lower, -4.844%
- COc1ccc(CNC(=O)CNc2cc3c(cc2Cl)OCCO3)cc1 — lower, 11.87%
- CN1CCc2onc(CNc3ncccn3)c2C1.O=C(O)C(F)(F)F.O=C(O)C(F)(F)F — lower, -12.85%
- Cc1ccc(CN(Cc2ccccn2)C(=O)[C@H]2CC[C@@H](N)C2)s1 — lower, -33.4%
- O=C(O)C(F)(F)F.c1c2c(nn1CC1CC1)C(CNC1CCOCC1)OCC2 (configuration not stated) — lower, 5.412%
- COCCN(Cc1ccc(F)cc1Cl)C(=O)c1cccc[n+]1[O-] — lower, -30.73%
- O=S(=O)(c1ccccc1F)N1CCC(Oc2cccnn2)CC1 — lower, -7.526%
- COc1ccccc1S(=O)(=O)N1CCC(Oc2cccnn2)CC1 — lower, -12.85%
- Cc1n[nH]c(C)c1S(=O)(=O)N1CCC(Oc2ccccc2F)CC1 — higher, 121.8%
- Cc1noc(C)c1S(=O)(=O)N1CCC(Oc2ccccn2)CC1 — lower, 2.267%
- Cc1ccccc1OC1CCN(S(=O)(=O)c2c(C)n[nH]c2C)CC1 — higher, 120.4%
- Cc1noc(C)c1S(=O)(=O)N1CCC(Oc2cccnn2)CC1 — lower, -5.902%
- CCOC(=O)C1CCN(CCCc2nnnn2-c2ccccc2)CC1 — lower, 10.8%
- NC(=O)NCC1CCCCN1C(=O)c1cc(F)cc(F)c1 (configuration not stated) — higher, 94.01%
- Cc1ccc(C(=O)N2CCCCC2CNC(N)=O)s1 (configuration not stated) — lower, -21.76%
- CNS(=O)(=O)CC1CCCN1C(=O)c1ccc(C)c(C)c1 (configuration not stated) — lower, 1.148%
- NC(=O)NCC1CCCCN1C(=O)c1ccc(Br)s1 (configuration not stated) — lower, 13.78%
- NC(=O)NCC1CCCCN1C(=O)c1ccc(Cl)s1 (configuration not stated) — lower, 6.082%
- Cc1ccc(C(=O)N2CCCCC2CNC(N)=O)cc1F (configuration not stated) — higher, 100.6%
- NC(=O)NCC1CCCCN1C(=O)c1cccc(Cl)c1 (configuration not stated) — higher, 109.7%
- COc1cccc(C(=O)N2CCCCC2CNC(N)=O)c1 (configuration not stated) — lower, 4.596%
- CN(C)c1ccc(C(=O)N2CCCCC2CC(N)=O)c(F)c1 (configuration not stated) — lower, -10.13%
- c1ncn(CC2CCCN2Cc2cn3ccsc3n2)n1 (configuration not stated) — lower, -12.38%
- Cc1cc(C)n(CC2CCCN2C(=O)Cc2csc(C)n2)n1 (configuration not stated) — lower, -5.348%
- CCN(C(C)=O)c1nc(CN2CCCC2Cn2cncn2)cs1 (configuration not stated) — higher, 93.1%
- Cc1cccn2c(=O)cc(CN3CCCCC3Cn3cncn3)nc12 (configuration not stated) — lower, -0.6189%
- Cc1cc(C)n(CC2CCCN2CC(=O)N(C)C)n1 (configuration not stated) — lower, -0.9617%
- CC(=O)Nc1nc(CN2CCCC2Cn2cncn2)cs1 (configuration not stated) — lower, -0.3919%
- CN(C)C(=O)Cc1nc(CN2CCCC2Cn2cccn2)cs1 (configuration not stated) — lower, -60.87%
- CCN(C(C)=O)c1nc(CN2CCCCC2Cn2cncn2)cs1 (configuration not stated) — higher, 113.4%
- CC(=O)Nc1nc(CN2CCCCC2Cn2cncn2)cs1 (configuration not stated) — higher, 101%
- NC(=O)c1ccc(N2CCCCC2)c(NC(=O)c2ccc(F)cc2Cl)c1 — lower, -3.289%
- CSc1nc(C2CC2)nc(C)c1C(=O)NCc1ncc(C)o1 — lower, 6.945%
- CCc1nc(CN2CCCN(C(=O)c3cn[nH]c3CC)CC2)cs1 — lower, 9.391%
- Cc1cc(NC(=O)N2CCCC(O)C2)nn1-c1ccccc1Cl (configuration not stated) — lower, -23.68%
- CN(C)C(=O)Cc1nc(CN2CCCC2Cn2cncn2)cs1 (configuration not stated) — lower, -5.183%
- CC(=O)N(C)c1nc(CN2CCCCC2Cn2cncn2)cs1 (configuration not stated) — lower, -7.447%
- CC(=O)N(C)c1nc(CN2CCCC2Cn2cncn2)cs1 (configuration not stated) — higher, 102%
- COc1ccc(N(C)C(=O)c2cccc(S(C)(=O)=O)c2)cn1 — lower, -2.349%
- Cc1nc[nH]c1C(=O)N1CC[C@@H](NC(=O)c2ccccn2)[C@H](O)C1 — lower, -7.66%
- CO[C@H]1CN(C(=O)c2ccc3oc(C)cc3c2)CC[C@@]12CCCO2 — lower, 0.1168%
- CO[C@H]1CCN(C(=O)c2ccc3oc(C)cc3c2)C[C@@]12CCCO2 — higher, 93.08%
- Cc1cc2cc(C(=O)N3C[C@H](O)[C@]4(CCCO4)C3)ccc2o1 — higher, 113.6%
- CC(=O)N1CCC2(CC1)CN(C(=O)c1ccc3c(c1)OCCO3)C2 — lower, -18.73%
- COc1ccc(C(=O)N2C[C@@H](C)[C@@](C)(O)C2)cc1N1CCOCC1 — lower, -1.788%
- COc1ccc(C(=O)N2CC[C@](C)(O)[C@H](C)C2)cc1N1CCOCC1 — lower, 0.3479%
- CC[C@@]1(O)CCN(C(=O)c2cccc3cc(C)oc23)C[C@H]1O — lower, 10.55%
- CO[C@H]1CN(C(=O)c2ccc3oc(C)cc3c2)C[C@@]12CCCO2 — higher, 96.35%
- Cc1cc2cc(C(=O)N3CC[C@H](O)[C@]4(CCCO4)C3)ccc2o1 — lower, 1.113%
